TGFb inhibitor = TGF-b pathway inhibition; HepG2 CAGA-GFP TGF-b/SMAD3 reporter, GFP fluorescence, 18 h; TGF-beta stimulated, 500 pg/mL final; Potency, µM (top dose mostly 46.1 µM), hits mostly inhibitors; actives 1.2% (n = 410,000); also: nearly all actives have a fitted effect of over 65% in size
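Read-out: total well GFP (ex488/em500-530) summed from mean per-cell fluorescence. Cells: HEPG2 CAGA-GFP, 1% FBS DMEM, 18 h at 37 degrees C with 500 pg/mL final TGF-beta. Unstimulated wells served as the full-inhibition control; stimulated DMSO wells = 0%.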
Nrf2 ARE act = activates Nrf2 signaling | AREc32 ARE-luciferase reporter (MCF7-derived line), luminescence, 24 h | Potency, µM (doses to about 46.1 µM), most hits filed as activators | actives 0.31% (n = 410,000) | AID 624171; also: nearly all actives have a fitted effect of over 65% in size
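Reporter line AREc32 (ARE-Fluc), seeded overnight in OPTI-MEM with 5% FBS; compound pin-transferred, 24 hr at 37 deg C, 5% CO2; luminescent read-out.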
Nrf2 inh = blocks Nrf2 signaling. A549 ARE-Fluc reporter, luciferase luminescence, 18-24 h. Potency, µM (highest dose often 46 µM), most hits filed as inhibitors. actives 2.1% (n = 360,000); also: nearly all actives have a fitted effect of over 60% in size
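Cells were seeded and rested 2 h, then exposed to compounds for 18-24 h. CellTiter-Fluor was read first as a viability measure. BugLite was added 15 min before the final luminescent read of ARE-luciferase activity in A549 cells.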
A549 tox = counter-screen for Nrf2 inhibitors: cytotoxicity in A549 cells. Potency, µM (titrated, usually from 46 µM), hits mostly inhibitors. AID 504648. A549 ARE-Fluc cells, CellTiter-Fluor viability, 18-24 h. actives 0.16% (n = 390,000)
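A549 ARE-Fluc cells in 5% FBS OPTI-MEM, 5000 cells/well, rested 2 h then exposed to compounds in concentration-response for 18-24 h at 37 °C. Viability by CellTiter-Fluor fluorescence (Ex 405/Em 525) after 30 min; luciferase luminescence (BugLite, 15 min, RT) read afterwards.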
HepG2 tox = counter-screen for TGF-b inhibitors: cytotoxicity in HepG2 cells. HepG2 CAGA-GFP viability, ATP luminescence, 18 h. Potency, µM (highest dose often 46.1 µM), hits mostly cytotoxic. actives 0.76% (n = 410,000)
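HepG2 CAGA-GFP cells (1000/well, DMEM with 1% FBS) received compound, then TGF-beta at 500 pg/mL final, and were incubated 18 hours at 37 degrees C. Viability was read by CellTiter-Glo luminescence. Media-only wells were set as complete cell-killing and DMSO as no toxicity.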
Hits are given with their value; . = inactive; ? = inconclusive; / = no result given; ! = not active in a repeat; [ ] = dose if it differs, or a comment. Only some compounds are listed: those with a hit (about 3.6% of all), similar ones and a draw of the others. Calls follow the shape of the dose curve; as a rule, active = well fitted curve in the direction sought with a large enough effect; inconclusive = small, poorly fitted or top-dose-only effect, or another doubt; inactive = no such curve, though single readings can be large; an effect the other way counts as inactive or inconclusive.

SMILES	TGFb inhibitor	Nrf2 ARE act	Nrf2 inh	A549 tox	HepG2 tox
C#CCOCCOCCOCCNc1nc(N2CCN(C(=O)CCCCCCCCCCNC(=O)[C@H](CCCCN)n3cc(CCCC(=O)O)nn3)CC2)nc(N2CCN(C(=O)CCCCCCCCCCNC(=O)[C@@H]([C@H](C)O)n3cc(C)nn3)CC2)n1	11µM	.	.	.	.
Cc1c(C(=O)Nc2ccc(F)cc2)oc2ccc(S(=O)(=O)N3CC(C)CC(C)C3)cc12 (stereo unspecified)	?	.	7.31µM	.	.
CCOc1ccc(CCN2C(=S)N([C@@H](Cc3ccc(O)cc3)CN3CCC[C@@H]3CN3C(=S)NC[C@@H]3Cc3ccccc3)C[C@@H]2CC(C)C)cc1	.	.	/	/	.
O=S(=O)(c1ccccc1)N1CCC2(CC1)OCCO2	.	.	.	.	.
O=C(Nc1cc(Br)ccc1O)c1cc(-c2ccccc2)on1	.	.	.	.	.
CCN(C)C1CN(Cc2cn(Cc3ccc(Cl)cc3)nn2)S(=O)(=O)C1 (stereo unspecified)	/	.	/	/	/
O=C(O)CCCNc1cc(N2CCN(C3CCCCC3)CC2)c2noc3c2c1C(=O)c1ccccc1-3	.	.	.[9.27 µM]	?	.
Cc1noc2ncnc(N3CCCC(C(=O)Nc4cccc(C(F)(F)F)c4)C3)c12 (stereo unspecified)	?	.	5.8µM	.	.
O=C(COC(=O)c1ccc([N+](=O)[O-])o1)NCCc1ccccc1	.	.	.	.	.
CC(=O)N(C)[C@H]1C[C@@H](c2ccccc2)N(C(C)=O)C[C@H]1CO	.	.	/	/	.
O=C(CCC(=O)OCC(=O)c1ccccc1)NC1CCCCC1	?	.	.	.	5.62µM
COc1cc2c3nnc(-c4ccc(F)cc4)c-3cn(Cc3ccc(C)cc3)c2cc1OC	.	.	.	.	11µM
COc1cccc(C2=Nn3c(nnc3-c3cccc(OC)c3)SC2)c1	/	/	?	.	/
COc1cc(OC)c(NC(=O)NCc2cccn2Cc2ccccc2)cc1Cl	8.9µM	.	?	.	.
O=C(c1ccc(CSc2nc3ccncc3n2Cc2ccc(F)cc2)cc1)N1CCCCCC1	?	.	18.4µM	.	.
Cn1cc(Br)c(C(=O)Nc2sc3c(c2C#N)CCC3)n1	.	.	.	.	.
Oc1ccc(-c2cnc3ccccc3n2)cc1	.	.	?	.	.
CCn1c(SCc2nc(-c3ccc(OC)c(OC)c3)no2)nnc1-c1cccs1	.	.	20.6µM	.	.
Cc1cc(C)c(S(=O)(=O)c2ccccc2)c(OC(=O)c2c(F)cccc2F)n1	.	.	?	.	.
CC(=O)N/N=C/c1c(C)[nH]n(-c2ccccc2)c1=O	.	.	15µM	?	.
Cc1cc(C(=O)Nc2ccc(C(=O)O)cc2)c(-c2ccccc2)o1	.	.	/	.	.
COc1ccc(-c2noc(C3CCCN(C(=O)c4ccccc4)C3)n2)cc1 (stereo unspecified)	.	.	?	.	.
CC(C)(C)OC(=O)N1CCC(c2c(C(=O)NCCN3CCC(Cc4ccccc4)CC3)cnn2-c2cccc(Cl)c2)CC1	?	.	?	?	7.08µM
C[C@H](NC(=O)c1nc[nH]c1C(=O)NCc1ccccc1)C(=O)OC(C)(C)C	.	.	.	.	.
Cc1ccc(N=C(NOCc2ccc(Cl)cc2Cl)c2nonc2N)c(C)c1	15.8µM	.	23.1µM	.	.
SMILES	TGFb inhibitor	Nrf2 ARE act	Nrf2 inh	A549 tox	HepG2 tox
COc1cccc(CC(=O)Nc2nc(-c3cc(OC)ccc3OC)cs2)c1	.	.	.	.	.
COc1ccc(C(CCN2CCOCC2)c2c(OC)cc(OC)c3ccc(=O)oc23)cc1 (stereo unspecified)	?	.	.	14.6µM	.
CCOc1ccc(CCNC(=O)Cn2ccc3cc(S(=O)(=O)N4CCCC4)ccc32)cc1	.	.	.	.	.
COCCCN1C(=O)c2[nH]nc(-c3ccccc3O)c2C1c1ccc(OCc2ccccc2)cc1 (stereo unspecified)	20µM	.	26µM	?	.
COc1ccc(Nc2ccc(S(=O)(=O)N3CCCCC3)cc2[N+](=O)[O-])cc1	.	.	7.31µM	?	.
CN(C)S(=O)(=O)N(CC(=O)Nc1ccc(C(F)(F)F)cc1)c1ccccc1	?	.	.	.	.
Cc1ccc(-c2cc(C(F)(F)F)c(C#N)c(SCCC#N)n2)o1	.	7.1µM	.	.	.
COc1ccc(Cl)cc1NC(=O)c1cnccn1	.	13µM	.	.	.
C/C(=N\NC(N)=S)c1ccc(Cl)s1	.	.	?	.	.
COc1cc2cc(CCOC(=O)CCCC(=O)O)oc(=O)c2cc1OC	.	.	.	.	.
COc1ccc(C(=O)N2CCNC(=O)C2CC(=O)Nc2ccc(C)c(C)c2)cc1 (stereo unspecified)	.	.	.	.	.
Nc1cc(-c2ccccc2)c[nH]c1=O	/	/	7.31µM	5.8µM	/
C=C(C)CN1C(=O)C(=O)N(CC(=C)C)C1=O	.	.	.	.	.
O=c1[nH]c2ccc(Cl)cc2c(-c2ccccc2)c1SC(=S)N1CCOCC1	13µM	.	?	.	.
CC1(C)C2CC=C(/C=N/NC(=S)NCCc3ccccc3)C1C2 (stereo unspecified)	?	.	.	.	.
Cc1ccc(C(=O)NC2CCN(Cc3ccccc3)CC2)cc1S(=O)(=O)N1CCOCC1	.	.	?	.	.
Cc1ccc(Nc2nc(NCCO)c3ccccc3n2)cc1C	14.1µM	.	?	.	.
COc1ccccc1N1CCN(S(=O)(=O)c2ccc3[nH]c4c(c3c2)CCCC4)CC1	?	.	23.1µM	.	.
CCCCn1c(NC(=O)c2ccccc2Cl)c(C#N)c2nc3ccccc3nc21	?	.	13µM	?	.
O=C(NC1CCCC1)c1ccc(CSc2nc3ccncc3n2Cc2ccc(F)cc2)cc1	7.9µM!	.	?	.	.
O=C(O)CCNc1cc(N2CCN(C(=O)c3ccco3)CC2)c2noc3c2c1C(=O)c1ccccc1-3	.	.	?	18.4µM	.
CC[N+](CC)(CC)CCOc1cccc(OCC[N+](CC)(CC)CC)c1OCC[N+](CC)(CC)CC	.	.	.	.	.
CCn1cc(C(=O)NCc2ccc3c(c2)OCO3)c(=O)c2cc(F)c(N3CCN(C(=O)c4ccco4)CC3)cc21	.	.	16µM	?	.
O=C(NC1CCN(Cc2ccccc2)CC1)c1cccc(S(=O)(=O)Nc2ccc(F)cc2)c1	.	.	16.4µM	?	.
CNc1ccc(/C=C2\COc3ccccc3C2=O)cc1[N+](=O)[O-]	.	.	/	.	.

Assay outcomes from PubChem.
